Screening data from PubChem BioAssay.
ClpP mod: qHTS Assay for Activators of ClpP. ATP-dependent Clp protease proteolytic subunit (Bacillus subtilis (strain 168)), P80244. purified B. subtilis ClpP, FRET peptide cleavage, 20 min. Potency, µM (top dose mostly 57.5 µM). 340,000 tested, 1.9% active. AID 651965, 2013; active = well fitted falling curve with a large enough effect; inconclusive = small, poorly fitted or top-dose-only effect; inactive = no such curve, though single readings can be large or run the other way; also: the source files actives as falling curves though it sought activators and does not explain the sign; nearly all actives have a fitted effect of over 65% in size
Target sequence (P80244 whole entry, looked up): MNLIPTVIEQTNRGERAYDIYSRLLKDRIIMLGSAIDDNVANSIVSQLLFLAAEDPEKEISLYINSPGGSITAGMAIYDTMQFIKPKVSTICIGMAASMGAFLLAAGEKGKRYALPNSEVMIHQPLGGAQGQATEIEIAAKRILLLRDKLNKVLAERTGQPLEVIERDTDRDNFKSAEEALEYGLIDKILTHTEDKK
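FRET quenching reversal measured ClpP activation: 10 microg/mL B. subtilis ClpP at pH 8 with the FRET-FV decapeptide, read at 430 nm after 320 nm excitation. The 20-min minus 0-min signal was scaled between DMSO/no-enzyme wells and ADEP (5.8 microM final).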
Integrin act MD: activates integrin-mediated alleviation for muscular dystrophy; AID 624291; Potency, µM (highest dose often 38.3 µM), actives largely listed as activators; 350,000 tested, 0.064% active; alpha7betagal myoblasts, beta-gal FDG fluorescence, 48 h; also: nearly all actives have a fitted effect of over 60% in size
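Alpha7betagal+/- myoblasts (passage 13) were plated 16-24 hr, then exposed to compounds (1:260 dilution of DMSO stock) for 48 hours at 37C. After MPER lysis, β-galactosidase reporter activity was read as FDG fluorescence (ex 480/em 540) after 30 minutes.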
p53 reactivator: restores transcriptional activity of mutant p53 | H1299 p53-A138V BP100-luciferase reporter, luminescence, 24 h | Potency, µM (highest dose often 92.2 µM), usual class: activators | 320,000 tested, 0.063% active | AID 504706; also: nearly all actives have a fitted effect of over 45% in size
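p53-null H1299 cells stably carrying temperature-sensitive p53-A138V and a BP100-luciferase reporter were pinned with compounds (4-point, 1:5 series) and held 24 hrs at 37 deg C. Luminescence was read 10 min after detection reagent.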
USP2a block: blocks human ubiquitin-specific protease USP2a. O75604. USP2 core, Ub-CHOP2 coupled fluorogenic reporter, 485/531. Potency, µM (titrated, usually from 38.3 µM), hits mostly inhibitors. 330,000 tested, 0.01% active
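Deubiquitinase activity read as fluorescence (485/531 nm) after Ub-CHOP2 cleavage activates the enterokinase reporter on its substrate; USP2 core 10nM, Ub-CHOP2 and substrate 25nM each, 30min compound preincubation then 60min RT; data normalized to NEM, curves fitted.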
Mm-Cpn inhibitor: blocks the Methanococcus maripaludis chaperonin Mm-Cpn; Potency, µM (top dose mostly 76.9 µM), actives largely listed as inhibitors; 330,000 tested, 0.031% active; purified Mm-Cpn ATPase, ADP Transcreener TR-FRET; also: nearly all actives have a fitted effect of over 80% in size
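Purified archaeal Mm-CPN (25nM final) preincubated 10 min at 37degC with compound, then 10uM ATP for 30 min at 37degC; ADP measured by HTRF Transcreener TR-FRET; buffer 30 mM TRIS pH 7.4, 100mM KCl, 5mM MgCl2, 1mM DTT.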
Eya2 phos inh: Eya2 (human) phosphatase inhibition | O00167 | recombinant Eya2, OMFP fluorescence dephosphorylation (OMFP is methylfluorescein phosphate) | Potency, µM (titrated, usually from 76.9 µM), most hits filed as inhibitors | 330,000 tested, 0.006% active | AID 488837
Target sequence (O00167 whole entry, looked up): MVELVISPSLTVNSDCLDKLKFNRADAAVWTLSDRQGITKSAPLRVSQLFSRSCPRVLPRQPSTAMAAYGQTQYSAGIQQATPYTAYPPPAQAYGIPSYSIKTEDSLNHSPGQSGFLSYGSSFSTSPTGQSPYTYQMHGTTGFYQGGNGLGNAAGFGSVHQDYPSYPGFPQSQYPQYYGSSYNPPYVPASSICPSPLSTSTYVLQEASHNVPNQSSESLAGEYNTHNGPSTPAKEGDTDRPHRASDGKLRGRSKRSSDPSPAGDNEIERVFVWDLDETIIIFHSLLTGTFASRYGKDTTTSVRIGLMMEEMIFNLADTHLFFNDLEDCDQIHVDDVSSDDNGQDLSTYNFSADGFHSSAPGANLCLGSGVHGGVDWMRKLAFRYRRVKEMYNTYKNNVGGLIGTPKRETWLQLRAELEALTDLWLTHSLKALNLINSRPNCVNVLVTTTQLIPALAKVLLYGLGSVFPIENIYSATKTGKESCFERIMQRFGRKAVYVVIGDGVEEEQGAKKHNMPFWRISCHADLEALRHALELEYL
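Eya2 protein (added as 0.2 uM solution) was preincubated with compound for 10 min at ambient temperature in 50 mM HEPES pH 7.5, 50 mM NaCl, 5 uM MgCl2, 0.05% BSA, 1 mM DTT. OMFP (added at 50 uM) then reacted 10 min; fluorescence read at 485/525 nm.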
Hits are given with their value; [ ] = another dose, or the depositor's remark. This is one part of a sample in which hits are shown more often than they occur. Unless noted, calls follow the shape of the dose curve; as a rule, active = well fitted curve in the direction sought with a large enough effect; inconclusive = small, poorly fitted or top-dose-only effect, or another doubt; inactive = no such curve, though single readings can be large; an effect the other way counts as inactive or inconclusive.

`CCn1nc(-c2ccc(C)cc2)nc2c(=O)n(C)c(=O)nc1-2` gave ClpP mod inactive.
For CCOC(=O)c1c(C)[nH]c(C)c1C(=O)COC(=O)/C=C/c1ccc(OC)cc1 the results were ClpP mod 15.8µM, Integrin act MD inactive, p53 reactivator inactive, USP2a block inactive, Mm-Cpn inhibitor inactive and Eya2 phos inh inactive.
CC1Cc2cc(S(=O)(=O)NCc3ccccc3Cl)ccc2N1C(=O)C1CCC1 (centres undefined) was read as ClpP mod inactive.
Screening C=CCN1[C@@H](C(C)C)COCCS1(=O)=O returned ClpP mod inactive.
`O=C(NCCc1csc(-c2ccc(C(F)(F)F)cc2)n1)c1ccc(F)c(F)c1` gave ClpP mod inactive.
O=C1Cc2ccccc2C1=C1C=c2ccccc2=C1 was read as ClpP mod inactive.
`COCc1ccc(-c2c(-c3ccsc3)oc(=O)c3cc(OC)c(OC)cc23)cc1` gave ClpP mod 32µM, Integrin act MD inactive, p53 reactivator inconclusive, USP2a block inactive, Mm-Cpn inhibitor inactive and Eya2 phos inh inactive.
For O=C(CN1CCN(S(=O)(=O)c2ccc(F)cc2)CC1)Nc1cccc(C(F)(F)F)c1 the results were ClpP mod 28µM, Integrin act MD inactive, p53 reactivator inactive, USP2a block inactive, Mm-Cpn inhibitor inactive and Eya2 phos inh inactive.
For O=C(COC(=O)C12CC3CC(CC(Br)(C3)C1)C2)NCc1ccco1 the results were ClpP mod inactive.
For Cc1ccc2nc(-c3ccc(C)o3)c(Nc3ccc(Cl)cc3)n2c1 the results were ClpP mod 14.1µM.
`CCOC(=O)COc1c(C(=O)OC)sc2ncccc12` gave ClpP mod 25µM, Integrin act MD inactive, p53 reactivator inactive, USP2a block inactive, Mm-Cpn inhibitor inactive and Eya2 phos inh inactive.
Screening CCOC(=O)c1cnn(-c2nc(-c3ccc(F)cc3)cs2)c1C(F)(F)F returned ClpP mod 32µM, Integrin act MD inactive, p53 reactivator inactive, USP2a block inactive, Mm-Cpn inhibitor inactive and Eya2 phos inh inactive.
Screening COC(=O)c1ccccc1NC(=O)c1cnn2c1NC(=C1CC1)C=C2C(F)F returned ClpP mod inactive.
Screening O=C(CNC(=O)c1cccnc1)c1ccc(F)cc1 returned ClpP mod inactive.
Screening Cc1cc2c(nn1)CCC/C2=N\O returned ClpP mod 17.8µM, Integrin act MD inactive, p53 reactivator inactive, USP2a block inactive, Mm-Cpn inhibitor inactive and Eya2 phos inh inactive.
Screening Nc1ccc(-c2nnc(-c3ccc(N)cc3)o2)cc1 returned ClpP mod inactive, Integrin act MD inactive, p53 reactivator inactive, USP2a block inactive, Mm-Cpn inhibitor inactive and Eya2 phos inh inactive.
O=C(COc1ccc(S(=O)(=O)N2CCCCC2)cc1)N1CCCCCC1 was read as ClpP mod 31.6µM, Integrin act MD inactive, p53 reactivator inactive, USP2a block inactive, Mm-Cpn inhibitor inactive and Eya2 phos inh inactive.
For CC(=O)Nc1ccc(S(=O)(=O)Oc2ccc(C(=S)N3CCCCC3)cc2)cc1 the results were ClpP mod 3.98µM, Integrin act MD inactive, p53 reactivator inactive, USP2a block inactive, Mm-Cpn inhibitor inactive and Eya2 phos inh inactive.
For CCN(CC)c1ccc(/C=N/NC(=O)CNC(=O)C2COc3ccccc3O2)c(O)c1 (centres undefined) the results were ClpP mod inactive, Integrin act MD inactive, p53 reactivator 18µM, USP2a block inactive, Mm-Cpn inhibitor inactive and Eya2 phos inh inactive.
For Cc1c(-c2nsc(NC(=O)c3ccc(Cl)cc3)n2)nnn1-c1ccc(C(C)C)cc1 the results were ClpP mod 25.1µM.
For Nc1ccnn1-c1ccccc1 the results were ClpP mod inactive, Integrin act MD inactive, p53 reactivator inactive, USP2a block inactive, Mm-Cpn inhibitor inconclusive and Eya2 phos inh inactive.
CCOC(=O)c1[nH]c2ccc(OC)cc2c1NC(=O)CCN1CCCC(C)C1 (centres undefined) was read as ClpP mod 32µM, Integrin act MD inactive, p53 reactivator inactive, USP2a block inconclusive, Mm-Cpn inhibitor inactive and Eya2 phos inh inactive.
`NC(=O)C1CCN(C(=O)CN(c2ccc3c(c2)OCCO3)S(=O)(=O)c2ccccc2)CC1` gave ClpP mod inactive, Integrin act MD inactive, p53 reactivator inactive, USP2a block inactive, Mm-Cpn inhibitor inactive and Eya2 phos inh inactive.
CCN1CCOC(=O)C1CC(=O)Nc1cc(Cl)ccc1OC (centres undefined) was read as ClpP mod inactive.
For COc1ccc(C2C3=C(CC(C)(C)CC3=O)Nc3c2c(=O)n(C)c(=O)n3C)cc1OC (centres undefined) the results were ClpP mod inactive, Integrin act MD inactive, p53 reactivator inactive, USP2a block inactive, Mm-Cpn inhibitor inactive and Eya2 phos inh inactive.
Screening CCCCNCCOCCOc1ccc(Cl)cc1Br returned ClpP mod inactive, Integrin act MD inactive, p53 reactivator inactive, USP2a block inactive, Mm-Cpn inhibitor inactive and Eya2 phos inh inactive.
Screening CN(C)c1ccc(/C=C/c2ccnc3ccccc23)cc1O returned ClpP mod inactive.
Screening O=C1CCCc2nc(N3CCN(c4ccccc4)CC3)ncc21 returned ClpP mod inactive, Integrin act MD inactive, p53 reactivator inactive, USP2a block inconclusive, Mm-Cpn inhibitor inactive and Eya2 phos inh inactive.
`COCCN(C(=O)COC(=O)/C=C/c1ccc(SC)cc1)c1c(N)n(Cc2ccccc2)c(=O)[nH]c1=O` gave ClpP mod 22.4µM and Integrin act MD inactive.
For COc1c(C)cc(Br)cc1C(=O)Nc1ccccc1N1CCN(C(=O)c2ccccc2)CC1 the results were ClpP mod 18µM, Integrin act MD inactive, p53 reactivator inactive, USP2a block inactive, Mm-Cpn inhibitor inactive and Eya2 phos inh inactive.
For CCOC(=O)c1cc2c(=O)n3ccccc3nc2n(Cc2ccco2)c1=NC(=O)c1cccnc1 the results were ClpP mod 3.16µM, Integrin act MD inactive, p53 reactivator inactive, USP2a block inactive, Mm-Cpn inhibitor inactive and Eya2 phos inh inactive.
For Cc1cc(NC(=O)CSc2nc(-c3ccco3)cc(C(F)(F)F)n2)no1 the results were ClpP mod 25µM, Integrin act MD inactive, p53 reactivator inactive, USP2a block inactive, Mm-Cpn inhibitor inactive and Eya2 phos inh inactive.
